Screening data deposited in PubChem BioAssay by The Scripps Research Institute Molecular Screening Center.
This is a sample that favours compounds with a hit; in the whole collection about 2.4% have one here.
M1 PAM: human M1 muscarinic receptor positive allosteric modulators, primary screen, CHO-K1 cells, Fluo-8 calcium fluorescence, 1536-well | Muscarinic acetylcholine receptor M1 (Homo sapiens), P11229 | CHO-K1 hM1, ACh EC20; 0% = ACh EC20, 100% = maximal ACh | activation, % at 3 µM | hit rate 0.088% among 360,000; in the data active = activation above about 19%, passing the limit was not always enough
Target sequence (P11229 whole entry, looked up): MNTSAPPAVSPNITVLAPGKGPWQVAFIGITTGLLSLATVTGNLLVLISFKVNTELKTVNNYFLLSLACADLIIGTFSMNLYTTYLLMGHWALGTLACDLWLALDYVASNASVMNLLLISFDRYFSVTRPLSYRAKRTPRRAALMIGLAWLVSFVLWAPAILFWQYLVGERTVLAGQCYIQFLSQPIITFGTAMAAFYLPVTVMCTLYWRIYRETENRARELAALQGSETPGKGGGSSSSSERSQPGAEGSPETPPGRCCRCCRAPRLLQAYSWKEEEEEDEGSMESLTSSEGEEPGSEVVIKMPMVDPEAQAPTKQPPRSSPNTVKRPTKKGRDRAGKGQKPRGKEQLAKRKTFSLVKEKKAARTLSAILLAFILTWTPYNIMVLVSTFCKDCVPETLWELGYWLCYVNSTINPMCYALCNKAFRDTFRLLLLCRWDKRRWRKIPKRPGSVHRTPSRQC
CHRM1 agonist: human M1 muscarinic receptor agonists, primary screen, Fluo-8 calcium fluorescence, CHO-K1 cells, HTS. CHO-K1 hM1, agonist mode; 0% DMSO, 100% acetylcholine EC100. activation, % at 3 µM. hit rate 0.33% among 360,000. AID 588814, 2011;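 active = activation above the run's mean compound activation plus 3 SD, cut at about 16% in these data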;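 also: peak over basal fluorescence ratio within a 140 s kinetic read after compound addition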
CHRM1 antagonist: human M1 muscarinic receptor antagonists, primary screen, CHO-K1 cells, Fluo-8 calcium fluorescence, 1536-well; Muscarinic acetylcholine receptor M1 (Homo sapiens), P11229; CHO-K1 hM1, ACh EC80 antagonist; inhibition, % at 3 µM; hit rate 1.3% among 360,000; AID 588852, 2011;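 active = percent inhibition above its own plate's cutoff, namely the mean of that plate's compound wells plus 3 SD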;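 also: peak over basal fluorescence ratio during 140 s after agonist addition; 0% = ACh EC80 plus DMSO and 100% = DMSO alone without agonist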
CHO-K1 Ca antag: nonselective inhibitor or artifact in parental CHO-K1 cells; ATP-induced calcium, Fluo-8 fluorescence; hit rate 0.6% among 360,000; inhibition, % at 3 µM;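 active = inhibition above a per-plate cutoff, the plate's mean sample inhibition plus 3 SD, cut at about 24% in these data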;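 also: 0% = DMSO plus EC80 ATP and 100% = DMSO alone without ATP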
M1 PAM parental: nonselective calcium activators in parental CHO-K1 cells, primary screen, counter-screen for M1 PAM project, cell-based, Fluo-8 calcium fluorescence, full deck, 1536-well; ATP EC20; 0% at ATP EC20, 100% at ATP max; activation, % at 3 µM; hit rate 0.02% among 360,000;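 active = activation above the run cutoff, the mean activation of all test compounds plus 3 SD, cut at about 40% in these data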;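 also: peak over basal fluorescence ratio in a 140 s read after ATP addition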
M1 ag parental: counter-screen for M1 agonists: effect in parental CHO-K1 cells. Fluo-8 calcium fluorescence; scaled to maximal ATP response, vehicle zero. activation, % at 3 µM. hit rate 0.48% among 360,000. AID 602248, 2012; in the data active = activation above about 15%;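 also: untransfected CHO-K1 host cells lacking M1 receptor as counterscreen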
* hit, by the source's call.

SMILES	M1 PAM	CHRM1 agonist	CHRM1 antagonist	CHO-K1 Ca antag	M1 PAM parental	M1 ag parental
CC(C)Nc1ncnc2c1ncn2[C@H]1CN(Cc2ccc3c(c2)OCO3)C[C@@H](CO)O1	-1	-3	-4	-8	-5	1
CCC[N+](CC#CCO)(CC#Cc1ccccc1)CCC	12	-6	-18	-5	18	1
COc1cc(/C=C/C(=O)OCC(=O)Nc2ccc([N+](=O)[O-])cc2)ccc1O	-6	25*	5	-14	12	19*
O=C(C1=C(O)C(=O)N(c2nccs2)C1c1ccccc1)c1cc2ccccc2o1 (stereo not given)	-8	8	8	10	3	24*
COc1ccc(C(=O)Nc2nc(CC(=O)NCc3ccc(F)cc3)cs2)cc1	-13	1	17	12	-13	20*
COc1ccc(C(=O)N/N=C/c2sc3ccccc3c2O)cc1	-3	6	-3	-2	14	9
CCC(C)C(NC(=O)c1ccccc1)C(=O)N1CCN(C(=O)c2ccccc2)CC1 (stereo not given)	16	-1	-25	-16	21	0
COc1cccc(S(=O)(=O)Nc2ccc3c(c2)[C@H]2C[C@H](CC(=O)N[C@@H](C)c4ccccc4)O[C@H](CO)[C@H]2O3)c1	1	-6	-10	-10	2	2
COc1cccc(NC(=O)CN(C)C(=O)c2cc(-c3ccccc3)nn2-c2ccccc2)c1	24*	-1	-28	-14	16	0
CCOC(=O)c1ccc(NC(=S)N2CCSC2c2ccc(Br)cc2)cc1 (stereo not given)	-4	34*	33*	16	-6	6
COc1ccc(-c2csc(C(O)c3ccc(F)c(F)c3)n2)cc1 (stereo not given)	-13	3	4	10	-10	3
COc1cc(SC)ccc1C(=O)Nc1ccc2c(c1)OCCO2	-6	-6	7	-10	20	17*
CCOc1ccc(S(=O)(=O)Nc2ccc(C(=O)NCC(c3ccco3)N(C)C)cc2)cc1 (stereo not given)	-20	-5	32*	-1	4	2
CC1=C(C(=O)Nc2ccc(F)cc2)C(c2ccncc2)C2=C(CCCC2=O)N1 (stereo not given)	2	0	4	24*	-7	0
Oc1[nH]c2ccccc2c1/C=N/N1CCCCC1	-12	32*	22	-11	28	1
Cc1ccc(S(=O)(=O)c2ccc([N+](=O)[O-])o2)cc1	0	-5	4	1	0	0
CCCCN1C2=NCCCN2c2ccccc21	-6	-8	12	2	-4	0
O=C(NC(c1ccc(-c2ccccc2)cc1)c1cnccn1)C1CCN(Cc2cccs2)CC1 (stereo not given)	-3	-5	12	24*	-5	2
CCS(=O)(=O)N1CCC(NC(=O)C(Cc2cc(OC)ccc2OC)NC(C)=O)CC1 (stereo not given)	-7	-1	14	9	-20	0
Cc1ccc(OCc2cc(C(=O)N3CCC(Oc4cccnc4)CC3)no2)cc1C	-21	-6	26	25*	-1	16*
CC(=O)CCc1ccc(OCCCCN2CCC(Cc3ccccc3)CC2)cc1	-24	-6	60*	-3	21	7
CC[N+](CC)(CC#Cc1ccccc1)CC(=O)c1ccc(Cl)cc1	-25	-12	35*	-6	4	1
O=C(CC(c1ccccc1O)N1CCCCC1)N1CCCCC1 (stereo not given)	-23	-6	70*	-1	-2	0
O=S1(=O)CC=C(CSc2nc3ccccc3[nH]2)C1	-19	-11	26*	13	-7	0
O=C(c1ccco1)N1CCN(Cc2nc3ccc([N+](=O)[O-])cc3c(=O)n2-c2ccccc2F)CC1	-3	-1	15	28*	-7	5
SMILES	M1 PAM	CHRM1 agonist	CHRM1 antagonist	CHO-K1 Ca antag	M1 PAM parental	M1 ag parental
Cc1ccc(NS(=O)(=O)c2ccc(C(=O)N3CC(C)OC(C)C3)cc2)cc1 (stereo not given)	-6	39*	11	2	-21	33*
O=C(Cn1c2ccccc2c(=O)c2ccccc21)Nc1ccccc1F	2	-7	-5	0	6	0
Oc1ccccc1/C=N/N1CCCCC1	-5	31*	5	-3	1	0
C/C(=N/NC(=O)CNC(=O)c1ccc2c(c1)OCO2)c1ccc2c(c1)CCCC2	8	-3	4	25*	-17	-1
N[C@@H](C(=O)N[C@@H]1C(=O)N2C(C(=O)O)=C(Cl)CS[C@H]12)c1ccccc1	-3	18*	-28	-1	12	1
Cc1cc(C)cc(NC(=S)N2CCN(C(=O)c3ccco3)CC2)c1	16	3	-8	25*	-28	-1
O=C(C1CC1)N1CCN(Cc2ccccc2)CC1	9	-3	-12	-1	11	0
CC(C)C(=O)N[C@@H]1c2ccccc2CC[C@@H]1O	8	-2	-7	-4	9	0
Cc1ccccc1C(=O)OC1CCCN(C)C1 (stereo not given)	-11	-9	11	1	3	0
CCOC(=O)c1ccc(NC(=O)c2ccc(CN3CCc4ccccc4C3)cc2)cc1	-25	-5	30	-8	15	5
CCN(CC)C1CCN(C(=O)c2ccc3nc(Cc4ccc(OC)cc4)oc3c2)C1 (stereo not given)	0	-6	-2	-4	-9	0
Cc1ccc(OCC(=O)Nc2ccc(N3CCN(C(=O)c4ccco4)CC3)cc2)cc1C	-11	2	20	10	-10	15*
CCn1c2ccccc2c2cc(NC(=O)C(C)OC(=O)c3ccc(NC(=O)CC#N)cc3)ccc21 (stereo not given)	3	-5	-1	-15	19	0
CCOC(=O)c1c(NC(=O)CSc2nnc(-c3ccccc3C)n2C)sc(C(C)=O)c1C	-19	-4	46*	21	-9	2
Cc1cc(OCC(=O)Nc2ccc(N3CCCC3)cc2)cc(C)c1Cl	-22	-5	58*	-8	5	0
CC(C)C[C@H](NC(=O)[C@@H]1Cc2ccccc2CN1)C(=O)Nc1ccc(C(C)C)cc1	6	-4	-10	-10	2	2
CC(=O)c1cc2ccccc2oc1=O	7	-4	-7	-21	12	0
O=C(CSc1nc2c(c(=O)[nH]1)CCC2)Nc1ccccc1Cl	10	-2	-15	-14	17	1
CN(C)C(=O)[C@H]1C[C@H]1[C@@H](O)[C@H](CO)NC(=O)[C@H](COCc1ccccc1)NC(=O)OC(C)(C)C	15	-1	-9	1	-6	0
O=C(c1cc(=O)[nH]c2ccccc12)N1CCN(S(=O)(=O)c2ccc3ccccc3c2)CC1	-4	-1	21	26*	-5	3
